This assay concerns Plasmodium falciparum NF54 gametocytes. Kind of assay: viability index relative to DMSO control (fraction); higher = less gametocyte killing. To be noted: 12.5 µM, incubation time: 72 h. An outline of the steps:
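The viability index was calculated as the gametocyte particle count over the plate mean of solvent-only wells. For this, P. falciparum NF54 gametocytes of every stage (I–V) were held with compound at 12.5 µM for 72 hr at 37°C under low oxygen in 384-well plates. MitoTracker Red CMXRos staining for 20 min was followed by transfer of 5 µl into 40 µl of 500 nM dye in serum-free medium, with three fields imaged after 30 min.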

[1] abbreviates: gametocyte stage: Stage I viability index.
Setting [2] is: gametocyte stage: Stage II viability index.
Setting [3] is: gametocyte stage: Stage III viability index.
[4] abbreviates: gametocyte stage: Stage IV viability index.
[5] abbreviates: gametocyte stage: Stage V viability index.

Consider `CCN(Cc1ccccc1)C1CCN(Cc2cc(Br)ccc2O)CC1`, for which the viability index under setting [1] was found to be 0.0376; the viability index under setting [2] is 0.132; the viability index under setting [3] was determined as 0.573; the viability index under setting [4] stood at 0.617; the viability index under setting [5] is 0.659.
In the same order, the values of `Cc1ccc(C2CC(C(F)(F)F)n3nc(C(=O)N4CCN(C(c5ccccc5)c5ccccc5)CC4)cc3N2)cc1` (stereo not given) are 0.576, 0.645, 0.944, 0.804 and 0.922.
Taken in the same sequence, the figures for `O=C(NCC1Cc2cccc(-c3ccncc3)c2O1)c1csc2c1CCCC2` (stereo not given) were 1.09, 1.09, 0.945, 1.04 and 1.11.
In the same order, the values of `CC(=O)c1sc(NC(=O)Nc2ccc(C)cc2C)nc1C` are 0.271, 0.455, 0.673, 0.801 and 0.714.
With `COCCNC(=O)c1ccc(OC2CCN(Cc3ccc(F)c(F)c3)CC2)c(Cl)c1`, the viability index is, setting by setting: under setting [1], 0.672; under setting [2], 0.812; under setting [3], 1.07; under setting [4], 0.979; under setting [5], 0.901.
Taken in the same sequence, the figures for `CCCCCCn1c(=N)n(CC(O)COc2cccc(C)c2)c2ccccc21` (stereo not given) were 0.0787, 0.0425, 0.0828, 0.149 and 0.0779.
Taken in the same sequence, the figures for `Oc1ccccc1CN1CCC2(CCCN(Cc3ccccc3F)C2)C1` (stereo not given) were 0.0166, 0.161, 0.509, 0.657 and 1.07.
Taken in the same sequence, the figures for `Oc1ccc(Cl)cc1CNc1nc2ccccc2[nH]1` were 0.0751, 0.545, 0.822, 0.891 and 0.736.
With `COc1ccc2nc(C)cc(Nc3ccccc3O)c2c1`, the viability index was determined as 0.139 under setting [1]; 0.625 under setting [2]; 1.04 under setting [3]; 1.09 under setting [4]; 0.912 under setting [5].
In the same order, the values of `CCOc1ccc(-c2nonc2NC(=O)c2cccc(C)c2)cc1OCC` are 0.0619, 0.0773, 0.0679, 0.222 and 0.626.
`Cc1cccc(N2C(=O)C3C(C2=O)C2(c4ccccc4)C(=O)C3(c3ccccc3)C(c3ccc4c(c3)OCO4)=C2c2ccc3c(c2)OCO3)c1` (stereo not given): the viability index is, setting by setting: under setting [1], 1.16; under setting [2], 0.896; under setting [3], 1.08; under setting [4], 0.886; under setting [5], 1.03.
In the same order, the values of `COc1ccc(-c2nc3cc(Cc4ccc5[nH]c(-c6ccc(OC)cc6)nc5c4)ccc3[nH]2)cc1` are 0.0276, 0.441, 0.864, 0.809 and 0.538.
As for `O=C(NC1CCN(Cc2ccccc2)CC1)c1cc2nc(-c3ccc(Cl)s3)cc(C(F)(F)F)n2n1`, the viability index is 0.0778 under setting [1]; 0.366 under setting [2]; 0.843 under setting [3]; 0.883 under setting [4]; 1.01 under setting [5].
In the same order, the values of `O=C(Nc1ccc(-c2nc3cc4ccccc4cc3[nH]2)cc1)c1cccc(Br)c1` are 0.028, 0.421, 0.851, 0.873 and 0.909.
Taken in the same sequence, the figures for `COc1ccc(C(C)=O)cc1N1C(=O)C2C(C1=O)C1(c3ccccc3)C(=O)C2(c2ccccc2)C(c2ccc(C)cc2)=C1c1ccc(C)cc1` (stereo not given) were 1.04, 0.933, 1.01, 0.824 and 0.923.
In the same order, the values of `CCCOCc1cc(CN2CCN(c3cccc(Cl)c3)CC2)c(O)c2ncccc12` are 0.00962, 0.0225, 0.0244, 0.0127 and 0.
As for `COc1nc(Nc2ccc(C(C)C)cc2)nc(OC)n1`, the viability index runs as follows: under setting [1], 1.18; under setting [2], 0.871; under setting [3], 0.965; under setting [4], 1.06; under setting [5], 0.967.
In the same order, the values of `COc1ccc(C(=O)C(CCC(CNC(C)(C)C)C(=O)c2ccc(OC)cc2)CNC(C)(C)C)cc1` (stereo not given) are 0.811, 0.698, 0.548, 0.418 and 0.117.
In the same order, the values of `O=C1c2ccccc2-c2nnc(-c3ccc(Br)cc3)cc21` are 0.844, 0.875, 0.783, 0.873 and 0.87.
Taken in the same sequence, the figures for `CN1CCN(c2ncnc3c2[nH]c2ccc(Cl)cc23)CC1` were 0.263, 0.577, 0.92, 1.04 and 0.935.
Take `Nc1ccn(C2O[C@H](CO)[C@@H](O)[C@H]2O)c(=O)n1` (stereo not given in full): the viability index is, setting by setting: under setting [1], 0.976; under setting [2], 1.14; under setting [3], 0.955; under setting [4], 1.07; under setting [5], 1.1.
In the same order, the values of `COc1ccc(C(=O)Nc2ccc(Cl)cc2C(=O)Nc2ccncc2)cc1` are 0.0232, 0.557, 0.915, 0.763 and 0.692.
In the same order, the values of `COCCNCC(O)Cn1c2ccc(Cl)cc2c2cc(Cl)ccc21` (stereo not given) are 0.105, 0.0937, 0.407, 0.511 and 0.429.
Taken in the same sequence, the figures for `Cc1ccc(-c2cc3nc4c(c(O)n3n2)CCCC4)cc1` were 0.537, 0.804, 0.894, 0.766 and 0.857.
With `CCOc1ccc2nc(C)cc(Nc3ccc(N(C)C)cc3)c2c1`, the viability index reads like this: under setting [1], 0.157; under setting [2], 0.571; under setting [3], 0.868; under setting [4], 0.943; under setting [5], 0.857.
In the same order, the values of `O=c1cc(NC2CCN(CCCc3ccccc3)CC2)c2cc(Cl)ccc2o1` are 0.028, 0.408, 0.815, 0.848 and 0.675.
Taken in the same sequence, the figures for `CC1CN(C(=O)c2sc3ccccc3c2Cl)CC(C)O1` (stereo not given) were 0.768, 0.756, 0.97, 0.912 and 0.989.
In the same order, the values of `COc1ccc2nc(N)nc(C)c2c1` are 0.353, 0.614, 0.685, 0.959 and 1.04.
Consider `COc1ccc(C(=O)NC(c2ccc(Cl)cc2Cl)c2cc(Cl)c3cccnc3c2O)cc1` (stereo not given), for which the viability index under setting [1] worked out at 0.0262; the viability index under setting [2] is 0.0341; the viability index under setting [3] came to 0.0814; the viability index under setting [4] amounted to 0.136; the viability index under setting [5] was determined as 0.0779.
In the same order, the values of `CN(C)CCNc1cc(-c2ccccc2)nc2ccccc12` are 0.685, 0.795, 0.924, 0.883 and 0.727.
